Bioassay records deposited in PubChem BioAssay by The Scripps Research Institute Molecular Screening Center.
FBW7 activator: activators of human E3 ligase FBW7; Q969H0; AlphaScreen FBW7–phospho-cyclin E peptide binding, activator screen; normalized activity (activation), % at 26.1 µM; 650,000 tested, 0.13% active; AID 1259310; in the data active = normalized activity above about 1.9%;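 note: purified mutant Fbw7 with reduced substrate affinity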
TEAD-YAP block: TEAD-YAP interaction inhibition; 640,000 tested, 1.4% active; inhibition, % at 9.12 µM; AID 1259422; HEK-TIYL cells, TEAD-Gal4/YAP UAS-luciferase luminescence; in the data active = inhibition above about 32%;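 note: 0% = median of test compound wells and 100% = reference inhibitor wells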
GPR151 activ: activates the human receptor GPR151; PathHunter beta-arrestin GPR151 cells, luminescence; activation, % at 11.2 µM; 650,000 tested, 1% active; Q8TDV0; in the data active = activation above about 4.9%;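 note: 0% = median of compound wells and 100% = cells with positive control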
Target sequence (Q8TDV0 whole entry, looked up): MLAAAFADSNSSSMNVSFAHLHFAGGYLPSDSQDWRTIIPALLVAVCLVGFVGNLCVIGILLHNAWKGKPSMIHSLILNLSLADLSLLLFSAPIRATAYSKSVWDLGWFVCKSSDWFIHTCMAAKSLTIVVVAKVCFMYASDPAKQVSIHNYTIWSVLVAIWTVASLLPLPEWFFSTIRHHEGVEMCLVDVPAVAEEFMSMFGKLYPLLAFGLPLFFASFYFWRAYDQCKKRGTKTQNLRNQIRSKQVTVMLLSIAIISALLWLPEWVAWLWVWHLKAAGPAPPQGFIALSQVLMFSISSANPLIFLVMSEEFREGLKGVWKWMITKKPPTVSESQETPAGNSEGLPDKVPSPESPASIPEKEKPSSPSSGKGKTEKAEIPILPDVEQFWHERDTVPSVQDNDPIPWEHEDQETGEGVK
MITF primary: human MITF inhibition, primary screen; O75030; AlphaScreen MITF homodimerization, bead proximity signal; inhibition, % at 2.6 µM; 650,000 tested, 0.91% active; in the data active = inhibition above about 50%;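 note: 0% = vehicle wells with protein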
GPR151 confirm: human GPR151 activation, confirmation screen; GPR151 PathHunter beta-arrestin cells, luminescence, 90 min; % of EA-reagent control over plate median; 6,700 tested, under 10 active; shares compounds with GPR151 activ; AID 1508609; activation, % at 11.2 µM;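 active = mean percent activation across replicates above the confirmation screen cutoff of 4.91%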
GPR119 ag: counter-screen for GPR151 activators: effect on human GPR119. 6,700 tested, 0.3% active. shares compounds with GPR151 activ. GPR119 PathHunter beta-arrestin cells, luminescence, 90 min; 0 = compound-well median, 100 = enzyme-acceptor control. activation, % at 11.2 µM. AID 1508611;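 active = mean percent activation in the counterscreen above 29.09%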;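 note: counterscreen on off-target GPR119 to flag nonselective hits from the GPR151 activator screen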
The depositor's hits bear a star; ! = a repeat was not active. Hits are enriched below; roughly 3.4% of the tested compounds scored in any of these assays.

Results for COc1ccc(C(=O)C2CCCN(C)C2)c(OC)c1 (stereo not given) ?
FBW7 activator: 0; TEAD-YAP block: 3; GPR151 activ: 5.0*; MITF primary: 35; GPR151 confirm: 0; GPR119 ag: -10

Results for CSc1ccc(CN2CCN(C)CC2)cc1 ?
FBW7 activator: 0; TEAD-YAP block: 3; GPR151 activ: 1; MITF primary: 21

What do the screens show for `S=C(c1ccc(Cl)c(Cl)c1)N1CCOCC1`?
FBW7 activator: 0; TEAD-YAP block: 3; GPR151 activ: 1; MITF primary: -15

What do the screens show for `O=c1c(-c2ccccc2)coc2c(CN3CCCCC3)c(O)ccc12`?
FBW7 activator: 0; TEAD-YAP block: 8; GPR151 activ: 5.1*; MITF primary: 3; GPR151 confirm: -1; GPR119 ag: -8

How did CCN1CCN(Cc2ccccc2Cl)CC1 do in these assays?
FBW7 activator: 0; TEAD-YAP block: 10; GPR151 activ: 0; MITF primary: -11

Results for COc1ccc(C=C2C(=O)NC(=S)NC2=O)cc1OCc1ccccc1 ?
FBW7 activator: 0; TEAD-YAP block: -26; GPR151 activ: -4; MITF primary: 6

What do the screens show for `CN1CCN(c2ccc([N+](=O)[O-])cc2C=O)CC1`?
FBW7 activator: 0; TEAD-YAP block: 1; GPR151 activ: 5.9*; MITF primary: 13; GPR151 confirm: 1; GPR119 ag: 7

What do the screens show for `COc1cc(Cl)c2nonc2c1[N+](=O)[O-]`?
FBW7 activator: -1; TEAD-YAP block: -9; GPR151 activ: 0; MITF primary: -19

What do the screens show for `COC(=O)C12C3CCCC1C32c1ccccc1` (stereo not given)?
FBW7 activator: 0; TEAD-YAP block: 9; GPR151 activ: -1; MITF primary: 9

What do the screens show for `CCCCOC(=O)C1=C(N)OC(C)=C(C(=O)OCCOC)C12C(=O)Nc1ccccc12` (stereo not given)?
FBW7 activator: 0; TEAD-YAP block: 7; GPR151 activ: 5.3*; MITF primary: 1; GPR151 confirm: 0; GPR119 ag: 2

What do the screens show for `C[C@H]1CC[C@@H]2[C@@H](C)[C@H]3[C@H](CC4[C@@H]5CC=C6CC(O[C@@H]7O[C@H](CO)C(O[C@@H]8O[C@@H](C)[C@H](O)[C@@H](O)[C@H]8O)[C@H](O)[C@H]7O[C@@H]7O[C@@H](C)[C@H](O)[C@@H](O)[C@H]7O)CC[C@]6(C)[C@H]5CC[C@@]43C)N2C1` (stereo not given in full)?
FBW7 activator: 0; TEAD-YAP block: -12; GPR151 activ: 7.2*; MITF primary: 11; GPR151 confirm: 3; GPR119 ag: 18

Results for CC[C@@]1(O)C[C@H](O[C@H]2C[C@H](N(C)C)[C@H](O)[C@H](C)O2)c2c(cc3c(c2O)C(=O)c2c(O)cccc2C3=O)[C@H]1C(=O)OC ?
FBW7 activator: 0; TEAD-YAP block: 51*; GPR151 activ: 0; MITF primary: 17

What do the screens show for `C=CCOC(=O)C1C2NC(=S)N(CCCOC)C1(C)Oc1c(OCC)cccc12` (stereo not given)?
FBW7 activator: 0; TEAD-YAP block: -5; GPR151 activ: 4; MITF primary: 7

What do the screens show for `COC(=O)COc1ccc(C=C2C(=O)NC(=O)NC2=O)cc1`?
FBW7 activator: 0; TEAD-YAP block: -6; GPR151 activ: 5.2*; MITF primary: -10; GPR151 confirm: 0; GPR119 ag: 1

How did COc1ccc(C(CN)CC(=O)O)cc1 (stereo not given) do in these assays?
FBW7 activator: 0; TEAD-YAP block: -7; GPR151 activ: 0; MITF primary: -10

How did Cc1nc(SCc2ccccc2)[nH]c(=O)c1CC(=O)N1CCN(Cc2ccccc2)CC1 do in these assays?
FBW7 activator: 0; TEAD-YAP block: -1; GPR151 activ: 6.2*; MITF primary: 6; GPR151 confirm: 0; GPR119 ag: -7

Results for CC1=C(C(=O)OC(C)C)C2(C(=O)Nc3ccc(Br)cc32)C(C#N)=C(N)O1 (stereo not given) ?
FBW7 activator: 0; TEAD-YAP block: 5; GPR151 activ: 14*; MITF primary: 19; GPR151 confirm: 0; GPR119 ag: -6

Results for COc1ccc(CCN2CCC(N(CCN(C)C)C(=O)Cc3ccc(F)cc3)CC2)cc1 ?
FBW7 activator: 0; TEAD-YAP block: 8; GPR151 activ: 3; MITF primary: -7

Results for COc1cc2c(cc1O)[C@@H]1Cc3ccc(OC)c(O)c3CN1CC2 ?
FBW7 activator: 0; TEAD-YAP block: 44*; GPR151 activ: 6.0*; MITF primary: 14; GPR151 confirm: 1; GPR119 ag: -13

What do the screens show for `CC(=O)NC1(c2ccccc2)CC(C)N(C)CC1C` (stereo not given)?
FBW7 activator: 0; TEAD-YAP block: 7; GPR151 activ: 5.0*; MITF primary: -27; GPR151 confirm: 0; GPR119 ag: 7

How did COc1cc2c(cc1C=C(C#N)C#N)OCO2 do in these assays?
FBW7 activator: 0; TEAD-YAP block: -2; GPR151 activ: 1; MITF primary: 7

What do the screens show for `N#CC(C#N)=Cc1ccccc1OCCO`?
FBW7 activator: 0; TEAD-YAP block: 6; GPR151 activ: 0; MITF primary: 3

What do the screens show for `Cc1ccc(-n2c(C=C3C(=O)Nc4ccccc43)nc3ccc(I)cc3c2=O)cc1`?
FBW7 activator: 0; TEAD-YAP block: 5; GPR151 activ: 1; MITF primary: 5

Results for O=C(c1ccccc1)c1cc(Br)ccc1NC(=O)c1cc2ccccc2oc1=O ?
FBW7 activator: 0; TEAD-YAP block: 12; GPR151 activ: 1; MITF primary: -11

Results for O=C1CC(c2cnc[nH]2)C2(CCCCC2)O1 (stereo not given) ?
FBW7 activator: 0; TEAD-YAP block: -6; GPR151 activ: 7.9*; MITF primary: 2; GPR151 confirm: -1; GPR119 ag: -5

What do the screens show for `CCOc1ccccc1N1CCN(Cc2cccnc2)CC1`?
FBW7 activator: 0; TEAD-YAP block: 5; GPR151 activ: 5.5*; MITF primary: 40; GPR151 confirm: 0; GPR119 ag: 11

How did O=C(COc1ccccc1Cl)N1CCN(Cc2ccccc2)CC1 do in these assays?
FBW7 activator: 0; TEAD-YAP block: -4; GPR151 activ: 0; MITF primary: 0

What do the screens show for `CC(=O)c1ccc(OCC(=O)N2CCCC(N(C)CCc3ccccc3)C2)cc1` (stereo not given)?
FBW7 activator: 0; TEAD-YAP block: -2; GPR151 activ: 5.0*; MITF primary: 19; GPR151 confirm: 1; GPR119 ag: 5

Results for O=C1NC(=S)NC(=O)C1=Cc1ccc(I)o1 ?
FBW7 activator: -2; TEAD-YAP block: 3; GPR151 activ: 5.7*; MITF primary: 63*; GPR151 confirm: -1; GPR119 ag: -9

What do the screens show for `CN(C)P1(N(C)C)=Nc2nn(-c3ccccc3)c(N)c2C(C(Cl)(Cl)Cl)=N1`?
FBW7 activator: 0; TEAD-YAP block: -1; GPR151 activ: 0; MITF primary: 3
